Drawing on PubChem BioAssay (EPA / NIEHS), this text covers outcome and AC50 for five molecules.

Test [1] is described as follows: BSK_3C_VCAM1: BioMAP Diversity Plus: 3C Assay for Vascular cell adhesion molecule 1 (VCAM1) Biomarker Activity (AID 2282999). The note with it: BioMAP 3C HUVEC, VCAM1 ELISA, cytokine-stimulated; actives raise or lower the signal. Summed up:
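Activity fitted in both directions relative to DMSO, with ELISA measurement of the surface marker on primary HUVEC (3C) at 24 h post-treatment; parallel SRB staining (0.1% SRB, TCA-fixed, 560 nm) flagged overt cytotoxicity.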
On the technique in general: An ELISA detects its analyte on a solid surface through an enzyme-linked reagent.

Test [2] is described as follows: BSK_4H_Eotaxin3: BioMAP Diversity Plus: 4H Assay for Eotaxin 3 Biomarker Activity (AID 2283000).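 For outcome: CCL26 protein level quantified by ELISA in parallel with SRB cytotoxicity check.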 The note with it: primary human endothelial cells (HUVEC); actives raise or lower the signal. The procedure, abridged: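 Endothelial primary cells (human umbilical vein) exposed to compound for 24 h. ELISA detection of Eotaxin-3.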
The target of test [3] is human Peroxisome Proliferator-activated Receptor delta (PPARd), PPARD (gene 5467) (UniProt Q03181). Kind of test: ATG_PPARd_TRANS: Attagene TRANS-FACTORIAL HepG2 Assay for human Peroxisome Proliferator-activated Receptor delta (PPARd) (AID 2283002; active = hit-call score of the fitted dose curve at least 0.9, where 1 is the maximum). Summed up: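 Transient HepG2 transfection (multiple GAL4-UAS RTUs, chimeric receptor-Gal4); 24 h dosing; total RNA → oligo(dT) RT → PCR → 6-FAM primer extension → HpaI cut → CE. Positive direction vs DMSO.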

Read-out in test [4]: Intercellular Adhesion Molecule 1 (ICAM1), ICAM1 (gene 3383)
Kind of test: BSK_3C_ICAM1: BioMAP Diversity Plus: 3C Assay for Intercellular Adhesion Molecule 1 (ICAM1) Biomarker Activity (AID 2283003). The note with it: primary human endothelial cells (HUVEC); actives raise or lower the signal. Summed up: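 Using DMSO as baseline, bidirectional curve fitting was applied to ICAM-1 ELISA signals from HUVEC in the 3C system, measured 24 h after compound addition.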

The target of test [5] is Retinoic acid receptor alpha (Homo sapiens) (UniProt P10276). Nature of the test: ATG_RARa_TRANS: Attagene TRANS-FACTORIAL HepG2 Assay for human Retinoic Acid Receptor alpha (RARa) (AID 2283005; active = hit-call score of the fitted dose curve at least 0.9, where 1 is the maximum). The procedure, abridged:
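Reporter transcripts, measured by RT-PCR with fluorescent labeling and capillary electrophoresis after 24 h dosing, reflect activity of an exogenous human RARa–GAL4 fusion in transiently transfected HepG2. Fitted for increase relative to DMSO.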

Test [6] in a line: BSK_3C_Proliferation: Cell Proliferation Assessment in the BioMAP Diversity Plus: 3C Assay (AID 2283006).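 For AC50: potency may reflect either rise or fall in cell number versus DMSO.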 As to conditions: primary human endothelial cells (HUVEC). Summed up: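 Measured here: sulforhodamine B (0.1%) staining of TCA-fixed sub-confluent umbilical vein endothelial cultures 48 h post-dosing, absorbance 560 nm. DMSO served as negative control and baseline; both signal gain and loss were modelled.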

For test [7], the target named is Peroxisome proliferator-activated receptor gamma (Homo sapiens) (UniProt P37231). Kind of test: ATG_PPARg_TRANS: Attagene TRANS-FACTORIAL HepG2 Assay for human Peroxisome Proliferator-activated Receptor-gamma (PPARg) (AID 2283007; active = hit-call score of the fitted dose curve at least 0.9, where 1 is the maximum). Summed up: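 Chimeric NR-Gal4 transactivation is measured in transiently transfected HepG2 cells by reporter mRNA induction at 24 h. Detection uses RT-PCR with fluorescent labelling and capillary electrophoresis; DMSO defines baseline.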

Test [8] has as its target human RAR-related Orphan Receptor beta (RORb), RORB (gene 6096) (UniProt Q92753). Kind of test: ATG_RORb_TRANS: Attagene TRANS-FACTORIAL HepG2 Assay for human RAR-related Orphan Receptor beta (RORb) (AID 2283010; active = hit-call score of the fitted dose curve at least 0.9, where 1 is the maximum). The procedure, abridged: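 Multiplexed transcription-factor reporter assay: HepG2 cells transiently carrying NR-Gal4/GAL4-UAS constructs, 24 h treatment, mRNA quantified by RT-PCR plus capillary electrophoresis fluorescence; activity scored as induction over DMSO.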

Test [9] concerns the target human RAR-related Orphan Receptor gamma (RORg), RORC (gene 6097) (UniProt P51449). Nature of the test: ATG_RORg_TRANS: Attagene TRANS-FACTORIAL HepG2 Assay for human RAR-related Orphan Receptor gamma (RORg) (AID 2283011; active = hit-call score of the fitted dose curve at least 0.9, where 1 is the maximum). The procedure, abridged: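 Activity is scored as increase in GAL4-UAS reporter mRNA over DMSO, detected by fluorescent RT-PCR and capillary electrophoresis in HepG2 cells transiently expressing a RORg-Gal4 chimera, 24 h after dosing.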

Test [10] deals with Retinoic acid receptor RXR-alpha (Homo sapiens) (UniProt P19793). Nature of the test: ATG_RXRa_TRANS: Attagene TRANS-FACTORIAL HepG2 Assay for human Retinoid X Receptor alpha (RXRa) (AID 2283012; active = hit-call score of the fitted dose curve at least 0.9, where 1 is the maximum). Summed up: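 Chimeric NR-GAL4 trans-activation in HepG2, 24 h treatment; reporter transcripts quantified by fluorescence on capillary electrophoresis, analysed for upward change from DMSO.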

Test [11] addresses human Thyroid Receptor alpha (THRa1), THRA (gene 7067) (UniProt P10827). Nature of the test: ATG_THRa1_TRANS: Attagene TRANS-FACTORIAL HepG2 Assay for human Thyroid Receptor alpha (THRa1) (AID 2283014; active = hit-call score of the fitted dose curve at least 0.9, where 1 is the maximum). The procedure, abridged:
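First, HepG2 cells receive multiple GAL4-UAS reporter units and the chimeric receptor. They are then dosed for 24 h, after which RNA is reverse-transcribed, amplified, labelled, HpaI-cut and sized by capillary electrophoresis; gain relative to DMSO is scored.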

Read-out in test [12]: E-selectin (Homo sapiens) (UniProt P16581)
Kind of test: BSK_3C_Eselectin: BioMAP Diversity Plus: 3C Assay for Eselectin Biomarker Activity (AID 2283015).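 Note: cell surface E-selectin protein quantified by ELISA 24 h after dosing.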 As to conditions: primary human endothelial cells (HUVEC); actives raise or lower the signal. Summed up:
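Human vascular endothelium from umbilical vein is exposed to test chemicals for 24 h. E-selectin levels are read by ELISA and compared with DMSO controls.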

Read-out in test [13]: Interleukin-1 alpha (IL1a), IL1A (gene 3552)
Nature of the test: BSK_BE3C_IL1a: BioMAP Diversity Plus: BE3C Assay for Interleukin-1 alpha (IL1a) Biomarker Activity (AID 2283016). As to conditions: primary human bronchial epithelial cells; actives raise or lower the signal. Summed up:
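Measured in human lung primary bronchial epithelial cells: IL-1a by ELISA at 24 h after dosing, with bidirectional fitting against DMSO.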

Read-out in test [14]: Monocyte Chemoattractant Protein-1 (MCP1), CCL2 (gene 6347)
Kind of test: BSK_4H_MCP1: BioMAP Diversity Plus: 4H Assay for Monocyte Chemoattractant Protein-1 (MCP1) Biomarker Activity (AID 2283018). As to conditions: primary human endothelial cells (HUVEC); actives raise or lower the signal. Summed up: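 Primary human umbilical vein endothelium is exposed to chemical for 24 h before MCP-1 is assayed by ELISA. Concentration-response fitted bidirectionally relative to DMSO.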

In test [15] the target is human Peroxisome Proliferator-activated Receptor alpha (PPARa), PPARA (gene 5465) (UniProt Q07869). Nature of the test: ATG_PPARa_TRANS: Attagene TRANS-FACTORIAL HepG2 Assay for human Peroxisome Proliferator-activated Receptor alpha (PPARa) (AID 2283001; active = hit-call score of the fitted dose curve at least 0.9, where 1 is the maximum). The procedure, abridged: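 Transfected HepG2 cells treated with test chemical for 24 h. RNA isolated, reverse-transcribed with oligo(dT), PCR-amplified, FAM-labelled and HpaI-digested. Fragments sized by capillary electrophoresis; gain-of-signal fit relative to DMSO.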

Test [16] has as its target Nuclear receptor subfamily 1 group I member 2 (Homo sapiens) (UniProt O75469). Kind of test: ATG_PXR_TRANS: Attagene TRANS-FACTORIAL HepG2 Assay for human Pregnane X Receptor (PXR) (AID 2283008; active = hit-call score of the fitted dose curve at least 0.9, where 1 is the maximum). Summed up: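 Multiplexed TRANS reporter panel in HepG2; this component tracks PXR-Gal4-driven reporter mRNA after 24 h dosing, measured by RT-PCR with capillary electrophoresis fluorescence, fitted against DMSO.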

Test [17] has as its target human Retinoid X Receptor beta (RXRb), RXRB (gene 6257) (UniProt P28702). Nature of the test: ATG_RXRb_TRANS: Attagene TRANS-FACTORIAL HepG2 Assay for human Retinoid X Receptor beta (RXRb) (AID 2283013; active = hit-call score of the fitted dose curve at least 0.9, where 1 is the maximum). Summed up: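 After a 24 h incubation with test chemical, transfected HepG2 cells carrying NR-Gal4 fusions and GAL4-UAS reporter transcription units yield RNA whose reporter cDNA is FAM-labelled, HpaI-cut and sized by capillary electrophoresis; increases over DMSO are scored.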

Read-out in test [18]: Monocyte Chemoattractant Protein-1 (MCP1), CCL2 (gene 6347)
Kind of test: BSK_3C_MCP1: BioMAP Diversity Plus: 3C Assay for Monocyte Chemoattractant Protein-1 (MCP1) Biomarker Activity (AID 2283017). The note with it: primary human endothelial cells (HUVEC); actives raise or lower the signal. Summed up: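 Endothelial cells from human umbilical vein are dosed with chemical, cultured 24 h, then assayed for MCP-1 by ELISA; both increases and decreases are modelled against DMSO controls.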

The target of test [19] is human Retinoic Acid Receptor beta (RARb), RARB (gene 5915) (UniProt P10826). Kind of test: ATG_RARb_TRANS: Attagene TRANS-FACTORIAL HepG2 Assay for human Retinoic Acid Receptor beta (AID 2283004; active = hit-call score of the fitted dose curve at least 0.9, where 1 is the maximum). The procedure, abridged:
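HepG2, transient MRTU transfection, NR–Gal4 chimera, 24 h treatment; RT-PCR plus CE fluorescence detection of reporter mRNA; gain of signal vs DMSO.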

Results filed as inconclusive are left out. Calls of active or inactive are those of the source. Rule for the calls, unless noted: active = hit-call score of the fitted dose curve at least 0.9, where 1 is the maximum; inactive = score below 0.9.

Sequence of Retinoic acid receptor alpha (Homo sapiens) (P10276 whole entry, looked up, the tested form may be a part): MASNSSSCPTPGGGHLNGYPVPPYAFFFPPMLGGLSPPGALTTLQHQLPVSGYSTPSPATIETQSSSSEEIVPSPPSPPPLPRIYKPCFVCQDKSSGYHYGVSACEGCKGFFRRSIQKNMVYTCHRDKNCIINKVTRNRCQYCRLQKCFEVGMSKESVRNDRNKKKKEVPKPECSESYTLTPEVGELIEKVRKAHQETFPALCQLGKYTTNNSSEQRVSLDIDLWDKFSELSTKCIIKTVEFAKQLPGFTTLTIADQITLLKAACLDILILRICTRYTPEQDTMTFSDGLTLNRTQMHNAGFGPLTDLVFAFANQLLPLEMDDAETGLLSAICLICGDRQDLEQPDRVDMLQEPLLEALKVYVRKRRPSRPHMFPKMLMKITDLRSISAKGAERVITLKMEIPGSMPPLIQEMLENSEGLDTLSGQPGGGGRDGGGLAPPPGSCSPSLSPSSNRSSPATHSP
Sequence of human Thyroid Receptor alpha (THRa1), THRA (gene 7067) (P10827 whole entry, looked up, the tested form may be a part): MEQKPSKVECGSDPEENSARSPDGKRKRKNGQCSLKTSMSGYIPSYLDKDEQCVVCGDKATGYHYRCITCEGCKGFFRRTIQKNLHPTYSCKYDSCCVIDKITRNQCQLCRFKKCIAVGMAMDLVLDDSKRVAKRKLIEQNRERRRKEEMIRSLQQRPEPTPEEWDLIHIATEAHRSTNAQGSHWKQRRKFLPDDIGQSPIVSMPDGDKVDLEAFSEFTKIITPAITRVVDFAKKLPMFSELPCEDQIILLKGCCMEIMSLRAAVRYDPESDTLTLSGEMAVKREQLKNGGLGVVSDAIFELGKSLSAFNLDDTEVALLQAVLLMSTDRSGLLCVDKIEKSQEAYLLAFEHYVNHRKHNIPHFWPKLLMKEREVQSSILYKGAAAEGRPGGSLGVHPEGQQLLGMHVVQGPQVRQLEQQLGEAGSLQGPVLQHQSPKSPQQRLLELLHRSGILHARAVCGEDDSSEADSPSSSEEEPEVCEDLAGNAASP
Sequence of E-selectin (Homo sapiens) (P16581 whole entry, looked up): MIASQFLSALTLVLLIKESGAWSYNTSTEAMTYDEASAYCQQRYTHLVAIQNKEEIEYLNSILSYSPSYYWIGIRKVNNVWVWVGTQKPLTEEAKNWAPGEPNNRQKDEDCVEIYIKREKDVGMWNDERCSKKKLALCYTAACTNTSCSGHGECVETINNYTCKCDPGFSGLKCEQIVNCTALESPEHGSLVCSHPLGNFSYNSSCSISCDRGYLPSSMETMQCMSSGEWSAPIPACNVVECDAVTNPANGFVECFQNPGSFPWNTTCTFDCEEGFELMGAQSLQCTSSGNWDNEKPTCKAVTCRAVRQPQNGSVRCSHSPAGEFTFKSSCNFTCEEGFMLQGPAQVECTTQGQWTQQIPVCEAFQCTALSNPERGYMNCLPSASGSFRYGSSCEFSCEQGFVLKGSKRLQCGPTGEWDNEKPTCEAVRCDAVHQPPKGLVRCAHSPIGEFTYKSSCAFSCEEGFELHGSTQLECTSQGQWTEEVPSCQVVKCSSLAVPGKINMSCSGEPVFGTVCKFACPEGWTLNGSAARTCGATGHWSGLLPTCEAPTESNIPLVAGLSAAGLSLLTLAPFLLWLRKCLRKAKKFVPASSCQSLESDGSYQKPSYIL
Sequence of Peroxisome proliferator-activated receptor gamma (Homo sapiens) (P37231 whole entry, looked up, the tested form may be a part): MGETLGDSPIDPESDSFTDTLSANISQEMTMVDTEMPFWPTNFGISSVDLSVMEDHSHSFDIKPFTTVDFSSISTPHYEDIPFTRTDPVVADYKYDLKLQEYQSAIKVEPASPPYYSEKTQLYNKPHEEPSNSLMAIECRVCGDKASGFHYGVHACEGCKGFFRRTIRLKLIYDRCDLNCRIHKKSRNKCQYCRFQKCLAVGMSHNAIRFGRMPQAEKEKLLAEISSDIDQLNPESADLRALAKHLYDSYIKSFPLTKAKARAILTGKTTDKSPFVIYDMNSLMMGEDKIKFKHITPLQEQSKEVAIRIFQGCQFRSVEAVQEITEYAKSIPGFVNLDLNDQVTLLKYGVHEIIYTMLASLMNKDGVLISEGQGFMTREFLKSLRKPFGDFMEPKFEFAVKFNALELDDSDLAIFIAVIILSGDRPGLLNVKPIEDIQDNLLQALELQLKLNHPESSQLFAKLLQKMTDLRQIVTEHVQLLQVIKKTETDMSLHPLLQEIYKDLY
Sequence of Nuclear receptor subfamily 1 group I member 2 (Homo sapiens) (O75469 whole entry, looked up, the tested form may be a part): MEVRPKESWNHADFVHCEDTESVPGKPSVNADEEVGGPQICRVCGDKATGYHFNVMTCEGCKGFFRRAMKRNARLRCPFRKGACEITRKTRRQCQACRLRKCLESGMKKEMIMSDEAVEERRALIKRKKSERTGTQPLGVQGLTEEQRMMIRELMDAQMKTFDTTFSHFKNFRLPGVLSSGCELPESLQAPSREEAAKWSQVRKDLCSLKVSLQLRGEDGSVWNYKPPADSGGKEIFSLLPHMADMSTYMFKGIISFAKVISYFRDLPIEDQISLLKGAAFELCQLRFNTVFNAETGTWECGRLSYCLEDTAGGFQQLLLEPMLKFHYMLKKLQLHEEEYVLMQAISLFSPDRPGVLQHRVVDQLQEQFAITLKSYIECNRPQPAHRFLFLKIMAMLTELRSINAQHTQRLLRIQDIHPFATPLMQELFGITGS
Sequence of human Peroxisome Proliferator-activated Receptor delta (PPARd), PPARD (gene 5467) (Q03181 whole entry, looked up, the tested form may be a part): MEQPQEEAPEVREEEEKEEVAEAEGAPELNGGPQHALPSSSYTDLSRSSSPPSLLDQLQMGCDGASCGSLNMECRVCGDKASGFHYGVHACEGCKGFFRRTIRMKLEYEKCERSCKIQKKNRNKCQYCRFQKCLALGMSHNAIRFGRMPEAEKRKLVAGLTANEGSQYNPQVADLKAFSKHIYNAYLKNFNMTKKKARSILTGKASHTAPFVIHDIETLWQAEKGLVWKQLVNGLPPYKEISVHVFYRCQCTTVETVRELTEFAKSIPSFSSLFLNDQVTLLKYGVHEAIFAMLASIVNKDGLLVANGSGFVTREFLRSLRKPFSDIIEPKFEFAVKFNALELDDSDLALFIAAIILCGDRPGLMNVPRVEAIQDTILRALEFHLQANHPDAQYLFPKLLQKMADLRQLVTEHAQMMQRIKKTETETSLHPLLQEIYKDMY
Sequence of Retinoic acid receptor RXR-alpha (Homo sapiens) (P19793 whole entry, looked up, the tested form may be a part): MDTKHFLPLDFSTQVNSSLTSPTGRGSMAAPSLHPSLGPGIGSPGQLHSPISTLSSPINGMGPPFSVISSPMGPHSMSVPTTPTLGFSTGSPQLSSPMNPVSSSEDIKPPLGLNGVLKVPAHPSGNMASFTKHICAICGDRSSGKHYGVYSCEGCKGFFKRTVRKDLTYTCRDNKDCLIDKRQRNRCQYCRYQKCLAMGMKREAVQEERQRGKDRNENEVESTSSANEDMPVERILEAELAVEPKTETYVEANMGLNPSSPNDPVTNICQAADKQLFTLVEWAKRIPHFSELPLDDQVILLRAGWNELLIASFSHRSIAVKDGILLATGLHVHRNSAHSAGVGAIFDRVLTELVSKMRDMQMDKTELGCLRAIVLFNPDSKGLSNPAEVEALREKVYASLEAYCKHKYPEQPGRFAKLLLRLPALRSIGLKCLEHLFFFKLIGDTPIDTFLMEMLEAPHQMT
Sequence of human RAR-related Orphan Receptor gamma (RORg), RORC (gene 6097) (P51449 whole entry, looked up, the tested form may be a part): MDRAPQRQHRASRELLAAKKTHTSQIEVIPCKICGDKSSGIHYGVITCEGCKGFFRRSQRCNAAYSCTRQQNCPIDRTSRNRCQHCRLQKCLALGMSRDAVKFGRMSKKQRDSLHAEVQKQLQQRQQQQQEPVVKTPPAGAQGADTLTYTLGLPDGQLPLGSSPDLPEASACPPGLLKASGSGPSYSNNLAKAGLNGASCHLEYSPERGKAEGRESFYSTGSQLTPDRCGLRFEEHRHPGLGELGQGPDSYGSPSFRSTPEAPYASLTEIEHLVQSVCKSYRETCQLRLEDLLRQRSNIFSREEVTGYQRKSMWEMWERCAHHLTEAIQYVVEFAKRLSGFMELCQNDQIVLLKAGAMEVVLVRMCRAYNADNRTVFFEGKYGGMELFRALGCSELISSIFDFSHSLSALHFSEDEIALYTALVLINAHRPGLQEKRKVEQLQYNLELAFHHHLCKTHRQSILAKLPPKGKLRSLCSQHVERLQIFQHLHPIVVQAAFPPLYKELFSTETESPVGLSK
Sequence of human Retinoid X Receptor beta (RXRb), RXRB (gene 6257) (P28702 whole entry, looked up, the tested form may be a part): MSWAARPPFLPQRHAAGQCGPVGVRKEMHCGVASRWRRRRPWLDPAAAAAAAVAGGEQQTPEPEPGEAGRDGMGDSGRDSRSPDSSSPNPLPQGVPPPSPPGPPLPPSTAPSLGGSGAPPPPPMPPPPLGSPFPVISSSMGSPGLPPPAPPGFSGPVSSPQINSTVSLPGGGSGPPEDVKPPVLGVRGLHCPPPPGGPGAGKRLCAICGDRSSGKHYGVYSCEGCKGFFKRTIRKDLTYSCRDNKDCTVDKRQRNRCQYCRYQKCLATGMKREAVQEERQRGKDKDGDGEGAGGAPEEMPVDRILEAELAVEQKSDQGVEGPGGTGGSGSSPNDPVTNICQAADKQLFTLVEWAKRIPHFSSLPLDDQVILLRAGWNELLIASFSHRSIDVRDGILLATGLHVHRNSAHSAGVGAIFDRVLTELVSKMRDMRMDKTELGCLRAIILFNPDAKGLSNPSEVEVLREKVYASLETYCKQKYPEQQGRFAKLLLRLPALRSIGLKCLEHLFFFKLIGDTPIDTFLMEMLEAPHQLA
Sequence of human RAR-related Orphan Receptor beta (RORb), RORB (gene 6096) (Q92753 whole entry, looked up, the tested form may be a part): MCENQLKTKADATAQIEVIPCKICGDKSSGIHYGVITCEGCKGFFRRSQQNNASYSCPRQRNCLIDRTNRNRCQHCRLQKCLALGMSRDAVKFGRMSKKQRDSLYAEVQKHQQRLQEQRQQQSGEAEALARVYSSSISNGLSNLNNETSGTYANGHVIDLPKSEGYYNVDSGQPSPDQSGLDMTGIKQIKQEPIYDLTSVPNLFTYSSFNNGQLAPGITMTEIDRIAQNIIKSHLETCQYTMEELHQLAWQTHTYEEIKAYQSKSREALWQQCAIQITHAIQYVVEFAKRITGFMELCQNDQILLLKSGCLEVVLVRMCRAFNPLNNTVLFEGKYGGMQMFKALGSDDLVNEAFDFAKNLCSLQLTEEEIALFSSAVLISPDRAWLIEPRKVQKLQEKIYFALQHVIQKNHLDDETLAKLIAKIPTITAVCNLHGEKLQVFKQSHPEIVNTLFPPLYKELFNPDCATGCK

Take `CCNC(=O)NC(=O)C(C#N)=NOC`: the outcome in test [1], in test [2], in [3], in test [4], in test [5] and in [6] was inactive. In addition, the outcome in [7], in test [8], in test [9], in test [10], in test [11] and in test [12] was inactive. The result in test [13] and in [14] was inactive.
By AC50 is commonly meant the concentration giving half of the maximal activity seen. `N#Cc1c[nH]cc1-c1cccc2c1OC(F)(F)O2`: the outcome in test [1], in test [15], in [4], in [16], in [9] and in [10] was inactive. Also, the molecule was classed as inactive in [11], in test [12], in [13] and in test [14]. Besides, the concentration at half-maximal activity (AC50) was 20 µM (active) in test [2]; 5.61 µM (active) in test [6]; 19.5 µM (active) in [7]; 1.68 µM (active) in [17]; 20 µM (active) in [18].
As to `CC(C)Nc1nc(Cl)nc(NC(C)C)n1`, the result in [1], in test [2], in [3], in [4], in test [6] and in test [7] was inactive. In addition, the call in test [16], in [10], in [17], in test [11], in [12] and in test [13] was inactive. For the same molecule, the result in [14] was inactive.
For `Clc1nc(Cl)nc(Nc2ccccc2Cl)n1`, the outcome in [1], in [2], in test [4], in test [5], in test [6] and in test [16] was inactive. Further, the molecule was called inactive in test [10], in [11], in test [12], in test [13] and in test [14]. Moreover, the AC50 in [7] is 9.95 µM (active).
In the case of `CNC(=O)N(C)c1nnc(C(C)(C)C)s1`, the outcome in test [1], in test [2], in test [3], in test [4], in test [19] and in test [5] was inactive. The outcome in [6], in [7], in test [16], in test [9], in test [10] and in test [12] was inactive. Moreover, the result in [13], in test [18] and in test [14] was inactive.
